Assay [1] is described as follows: Wnt pathway potentiators raising nuclear beta-catenin – imaging, WNT3A-conditioned medium, mouse C2C12, NPC library, primary screen (AID 1117326; in the data active = nuclear beta-catenin stimulation mostly above about 4.2%, no sharp cut-off; inactive = mostly below about 10%; also: reference of the scale not given here). The conditions noted are these: stronger effect = higher value.
A short description of assay [2]: stimulators of insulin release from INS-1E, primary screen, cell-based, 5 mM glucose, NPC library (AID 1117329;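 active = compound raises insulin release from rat beta cells at 5 mM glucose, no numeric limit stated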; also: reference of the scale not given here). The conditions noted are these: rat INS-1E insulin secretion, at 10 µM, stronger effect = higher value.
Assay [3] in a line: growth inhibition of GSK3B-pretreated HCT116 cells – cell-based, CellTiter-Glo, 0.2 to 20 µM (AID 1117336). The conditions noted are these: HCT116 viability after GSK3B inhibitor, at 20 µM, stronger effect = higher value. A general note: In ATP-based viability assays light output follows the ATP content of the culture.
Assay [4] is described as follows: inhibition of endothelial tube formation, primary screen, imaging, VEGF stimulated, CD31 staining, tube area, NPC library (AID 1117340;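 active = compound that reduces growth-factor-driven endothelial tube area in a mixed cell culture, no cutoff stated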). The conditions noted are these: VEGF-stimulated ADSC/ECFC co-culture, at 10 µM, stronger effect = higher value.
Assay [5] can be described thus: GLP1 release stimulators, primary, NCI-H716, NPC library (AID 1117341;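 active = compound raises GLP1 secretion from the human gut endocrine cells, with no numeric limit stated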; also: reference of the scale not given here). The conditions noted are these: NCI-H716 cells, at 10 µM, stronger effect = higher value.
The nature of assay [6]: HCT116 colon cancer cell growth inhibition, primary screen, CellTiter-Glo luminescence, NPC library (AID 1117342;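 active = compounds that lower survival of HCT116 colon cancer cells in the luminescence readout, no numeric limit stated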). Particulars: at 20 µM (top of the series).
Assay [7] is described as follows: reduced SW480 viability measured with CellTiter-Glo, NPC library, primary (AID 1117343;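 active = compounds that lower viability of the colon cancer cells in the luminescence readout, with no numeric limit stated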). Particulars: CellTiter-Glo luminescence; at 20 µM (top of the series).
The nature of assay [8]: NPC library primary testing for decreased DLD-1 cell viability via CellTiter-Glo (AID 1117346;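 active = compounds that lower survival of DLD-1 colon cancer cells in the luminescence readout, no cutoff given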). The conditions noted are these: DLD-1 viability, CellTiter-Glo luminescence; at 20 µM (top of the series).

Active and inactive are the calls of the source.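 The calls were made as follows, unless noted: active = compounds lowering colon cancer cell viability after pretreatment blocking the GSK3B kinase; inactive = the rest.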

Take `O=C(O)CCCC[P+](c1ccccc1)(c1ccccc1)c1ccccc1`: the nuclear beta-catenin stimulation is -2.3% (inactive) in assay [1] (at 10 µM) and -0.2% in assay [1] (stimulation, at 2 µM). For the same compound, the insulin secretion stimulation in assay [2] was 3.5% (inactive). The viability decrease in assay [3] is -11% (inactive). Moreover, the tube area decrease in assay [4] was 7.8% (inactive). Further, the GLP1 secretion stimulation in assay [5] was 2.8% (inactive). Besides, the inhibition of viability in assay [6] was -8.2% (inactive). The viability decrease (inhibition) in assay [7] is -3.6% (inactive); in assay [8], 2.9% (inactive).
`O=C1c2ccccc2CCc2ccccc21`: the nuclear beta-catenin stimulation in assay [1] (at 10 µM) is 0.9% (inactive); in assay [1] (stimulation, at 2 µM) it was -0.9%. In addition, in assay [2], the insulin secretion stimulation is 2.7% (inactive). Also, the viability decrease in assay [3] was 7% (inactive). Besides, the tube area decrease in assay [4] was -5.3% (inactive). Moreover, the GLP1 secretion stimulation in assay [5] was -1.2% (inactive). Moreover, the inhibition of viability in assay [6] is 4.6% (inactive). Also, the values for the viability decrease (inhibition) in assay [7] and in assay [8] were -8.4% (inactive) and 9.1% (inactive), respectively.
For the compound `O=S1(=O)OC(c2ccc(O)cc2)(c2ccc(O)cc2)c2ccccc21`, the nuclear beta-catenin stimulation in assay [1] (at 10 µM) was 0.1% (inactive); in assay [1] (stimulation, at 2 µM) it was -1.3%. Also, the insulin secretion stimulation in assay [2] is 0.55% (inactive). The viability decrease in assay [3] is 12.4% (inactive). In addition, the tube area decrease in assay [4] is 2.5% (inactive). Also, the GLP1 secretion stimulation in assay [5] was -0.4% (inactive). The inhibition of viability in assay [6] was 38.7% (inactive). Also, the values for the viability decrease (inhibition) in assay [7] and in assay [8] were -9.3% (inactive) and 42.9% (inactive), respectively.
Take `NS(=O)(=O)c1cc(-c2nn[nH]n2)c(NCc2cccs2)cc1Cl`: the nuclear beta-catenin stimulation is -3% (inactive) in assay [1] (at 10 µM) and -0.1% in assay [1] (stimulation, at 2 µM). Also, the insulin secretion stimulation in assay [2] is 6.5% (inactive). The viability decrease in assay [3] was -3% (inactive). Further, the tube area decrease in assay [4] is -8.2% (inactive). Moreover, in assay [5], the GLP1 secretion stimulation is -0.2% (inactive). In assay [6], the inhibition of viability is -19.7% (inactive). Moreover, the results for the viability decrease (inhibition) in assay [7] and in assay [8] were 2.3% (inactive) and -10.7% (inactive), respectively.
In the case of `Nc1ccc2c(c1)CN1C(=O)c3ccccc3C1=N2`, the nuclear beta-catenin stimulation in assay [1] (at 10 µM) was 3.6% (inactive); in assay [1] (stimulation, at 2 µM), -0.3%. The insulin secretion stimulation in assay [2] was 4.2% (inactive). Also, the viability decrease in assay [3] is 44.4% (inactive). Also, the tube area decrease in assay [4] was 44.6% (active). Besides, the GLP1 secretion stimulation in assay [5] is 2% (inactive). Also, the inhibition of viability in assay [6] was 13.1% (inactive). The values for the viability decrease (inhibition) in assay [7] and in assay [8] were 79.4% (active) and 28.1% (inactive), respectively.
As to `CC(C)=CCCC(C)=CCCC(C)=CCCC(C)=CCC1=C(C)C(=O)c2ccccc2C1=O`, the nuclear beta-catenin stimulation was -0.4% (inactive) in assay [1] (at 10 µM) and 0% in assay [1] (stimulation, at 2 µM). The insulin secretion stimulation in assay [2] was 0.5% (inactive). Besides, the viability decrease in assay [3] was 27.6% (inactive). Moreover, in assay [4], the tube area decrease is 3.6% (inactive). Further, the GLP1 secretion stimulation in assay [5] is -0.8% (inactive). Further, in assay [6], the inhibition of viability was 37.8% (inactive). In addition, the viability decrease (inhibition) in assay [7] was 12.3% (inactive); in assay [8], 11.1% (inactive).
Regarding `CCCCNC(=O)NS(=O)(=O)c1ccc(N)cc1`, the nuclear beta-catenin stimulation in assay [1] (at 10 µM) is 1.6% (inactive); in assay [1] (stimulation, at 2 µM), 0.7%. For the same compound, the insulin secretion stimulation in assay [2] was 0.4% (inactive). Besides, in assay [3], the viability decrease was 2.75% (inactive). The tube area decrease in assay [4] is -10.5% (inactive). Besides, the GLP1 secretion stimulation in assay [5] is 1.9% (inactive). The inhibition of viability in assay [6] was 1.4% (inactive). The viability decrease (inhibition) is 27.3% (inactive) in assay [7] and 8.7% (inactive) in assay [8].
Regarding `O=C(/C=C/c1ccccc1)OCc1ccccc1`, the nuclear beta-catenin stimulation is 1.3% (inactive) in assay [1] (at 10 µM) and 0.1% in assay [1] (stimulation, at 2 µM). The insulin secretion stimulation in assay [2] is -0.1% (inactive). Moreover, the viability decrease in assay [3] is -14.9% (inactive). In assay [4], the tube area decrease was 3% (inactive). The GLP1 secretion stimulation in assay [5] is -1.3% (inactive). Also, the inhibition of viability in assay [6] is 5.05% (inactive). Further, the results for the viability decrease (inhibition) in assay [7] and in assay [8] were 19.3% (inactive) and 7.4% (inactive), respectively.
For `COc1cc2c(cc1OC)CN(C(=O)[C@H](C)N[C@@H](CCc1ccccc1)C(=O)O)[C@H](C(=O)O)C2`, the nuclear beta-catenin stimulation in assay [1] (at 10 µM) is -0.2% (inactive); in assay [1] (stimulation, at 2 µM) it was -2.5%. In assay [2], the insulin secretion stimulation is 0.4% (inactive). Besides, the viability decrease in assay [3] is -9.2% (inactive). Moreover, the tube area decrease in assay [4] was 14.8% (inactive). Further, the GLP1 secretion stimulation in assay [5] was -1.8% (inactive). Also, in assay [6], the inhibition of viability was 7.6% (inactive). Besides, the viability decrease (inhibition) was -3.9% (inactive) in assay [7] and -16.7% (inactive) in assay [8].
`CC(CCc1ccc2c(c1)OCO2)NN` (centres undefined): the nuclear beta-catenin stimulation in assay [1] (at 10 µM) is 0.2% (inactive); in assay [1] (stimulation, at 2 µM) it was 0.2%. The insulin secretion stimulation in assay [2] is -2.2% (inactive). Also, the viability decrease in assay [3] was 57.8% (active). In assay [4], the tube area decrease is 23.7% (inactive). Further, in assay [5], the GLP1 secretion stimulation was 2.3% (inactive). Moreover, the inhibition of viability in assay [6] is 84.6% (active). In addition, the viability decrease (inhibition) in assay [7] is 97.6% (active); in assay [8] it was 17.7% (inactive).
In the case of `O=[N+]([O-])c1nccn1CO[C@@H](CO)[C@H](O)CO`, the nuclear beta-catenin stimulation in assay [1] (at 10 µM) is -0.2% (inactive); in assay [1] (stimulation, at 2 µM) it was -0.8%. Moreover, the insulin secretion stimulation in assay [2] is 1.45% (inactive). Also, the viability decrease in assay [3] was 40% (inactive). In addition, the tube area decrease in assay [4] was -13.2% (inactive). Moreover, the GLP1 secretion stimulation in assay [5] is -3.1% (inactive). Further, the inhibition of viability in assay [6] was 7.6% (inactive). The viability decrease (inhibition) in assay [7] was 2.3% (inactive); in assay [8] it was -5.8% (inactive).
Regarding `O=C(O)Cn1c(=O)n(Cc2ccc(Br)cc2F)c(=O)c2ccc(Cl)cc21`, the nuclear beta-catenin stimulation in assay [1] (at 10 µM) was 1.1% (inactive); in assay [1] (stimulation, at 2 µM), -0.9%. Further, in assay [2], the insulin secretion stimulation is 2.4% (inactive). In assay [3], the viability decrease was 4.6% (inactive). Further, in assay [4], the tube area decrease was 21.7% (inactive). In addition, the GLP1 secretion stimulation in assay [5] is -1.6% (inactive). Further, in assay [6], the inhibition of viability was 5% (inactive). Also, the viability decrease (inhibition) in assay [7] was -2.1% (inactive); in assay [8], -18.7% (inactive).
Consider `CCC(CN)=C(c1ccccc1)c1ccccc1`, for which the nuclear beta-catenin stimulation is -0.1% (inactive) in assay [1] (at 10 µM) and 0.1% in assay [1] (stimulation, at 2 µM). Also, the insulin secretion stimulation in assay [2] was 29.4% (active). In assay [3], the viability decrease is 17.9% (inactive). Also, the tube area decrease in assay [4] was 7% (inactive). Besides, the GLP1 secretion stimulation in assay [5] was 2.2% (inactive). For the same compound, the inhibition of viability in assay [6] was 78.6% (active). The values for the viability decrease (inhibition) in assay [7] and in assay [8] were 92% (active) and 55.1% (active), respectively.
As for `OCC(O)CS` (centres undefined), the nuclear beta-catenin stimulation in assay [1] (at 10 µM) was -0.5% (inactive); in assay [1] (stimulation, at 2 µM), 0.8%. For the same compound, the insulin secretion stimulation in assay [2] was 0.7% (inactive). Besides, the viability decrease in assay [3] was -84.2% (inactive). Further, the tube area decrease in assay [4] was 27.8% (inactive). In assay [5], the GLP1 secretion stimulation is 0.4% (inactive). For the same compound, the inhibition of viability in assay [6] was 6.77% (inactive). The figures for the viability decrease (inhibition) in assay [7] and in assay [8] were -24% (inactive) and -8.2% (inactive), respectively.
On to `O=P(O)(O)C(O)(Cc1cnc2ccccn12)P(=O)(O)O`, for which the nuclear beta-catenin stimulation in assay [1] (at 10 µM) was -0.5% (inactive); in assay [1] (stimulation, at 2 µM), 1.4%. For the same compound, the insulin secretion stimulation in assay [2] was -0.3% (inactive). For the same compound, the viability decrease in assay [3] was 2.2% (inactive). Besides, the tube area decrease in assay [4] is 7.8% (inactive). The GLP1 secretion stimulation in assay [5] was 4.3% (inactive). The inhibition of viability in assay [6] is 13.5% (active). For the same compound, the viability decrease (inhibition) is 3.6% (inactive) in assay [7] and 9.7% (inactive) in assay [8].
On to `CCCCCCCC/C=C\CCCCCCCCN`, for which the nuclear beta-catenin stimulation in assay [1] (at 10 µM) is -3.5% (inactive); in assay [1] (stimulation, at 2 µM), 2.6%. In assay [2], the insulin secretion stimulation was -0.6% (inactive). Moreover, in assay [3], the viability decrease is 18.7% (inactive). Moreover, in assay [4], the tube area decrease is 90% (active). The GLP1 secretion stimulation in assay [5] was 24.7% (active). Also, the inhibition of viability in assay [6] is 33.8% (inactive). The figures for the viability decrease (inhibition) in assay [7] and in assay [8] were 147% (active) and 106% (active), respectively.

The values above are taken from PubChem BioAssay.
